The whole screen tested about 5,500 compounds, of which about 2,000 (36%) were called active. Roughly 18% stayed inconclusive and do not appear here. Rule as the data show it: active = normalized growth mostly below about 0.91 (no sharp cut-off); inconclusive = no clear call, values can overlap the other calls; inactive = mostly above about 0.92. Some of the results follow.
Assay: chemical genetic growth profiling, strain panel (AID 1159580);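 also: tested at 20 µM; growth read once vehicle control cultures reached saturation at 30 °C; 1 = growth at the plate median or of vehicle wells; lower values mean less growth of the strain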
Conditions: S. cerevisiae deletion strains, growth OD

Measured: normalized growth

COc1cc(OC)c2c(=O)c(-c3ccccc3)c(C)oc2c1OC
inactive: locus YAL013W, strain DEP1, stronger effect = lower value 1.01 | locus YAL021C, strain ccr4, stronger effect = lower value 0.984 | locus YAL026C, strain drs2, stronger effect = lower value 0.986 | locus YAL030W, strain snc1, stronger effect = lower value 0.976 | locus YBL061C, strain skt5, stronger effect = lower value 0.975 | locus YBR009C, strain hhf1, stronger effect = lower value 0.953 | locus YBR021W, strain FUR4, stronger effect = lower value 1 | locus YBR023C, strain chs3, stronger effect = lower value 0.987 | locus YBR171W, strain sec66, stronger effect = lower value 0.984 | locus YBR229C, strain ROT2, stronger effect = lower value 1 | locus YBR231C, strain swc5, stronger effect = lower value 0.993 | locus YBR279W, strain paf1, stronger effect = lower value 0.986 | locus YCL011C, strain gbp2, stronger effect = lower value 0.973 | locus YCL016C, strain dcc1, stronger effect = lower value 0.987 | locus YCL029C, strain bik1, stronger effect = lower value 1 | locus YCL061C, strain MRC1, stronger effect = lower value 0.988 | locus YCL069W, strain vba3, stronger effect = lower value 0.974 | locus YCR088W, strain abp1, stronger effect = lower value 0.988 | locus YDL005C, strain med2, stronger effect = lower value 0.973 | locus YDL035C, strain GPR1, stronger effect = lower value 1.02 | locus YDL040C, strain nat1, stronger effect = lower value 0.985 | locus YDL074C, strain BRE1, stronger effect = lower value 1.02 | locus YDL101C, strain DUN1, stronger effect = lower value 1.01 | locus YDL134C, strain PPH21, stronger effect = lower value 1 | locus YDL185W, strain tfp1, stronger effect = lower value 1 | locus YDL192W, strain arf1, stronger effect = lower value 0.995 | locus YDR001C, strain nth1, stronger effect = lower value 0.987 | locus YDR069C, strain doa4, stronger effect = lower value 0.966 | locus YDR101C, strain arx1, stronger effect = lower value 0.984 | locus YDR137W, strain rgp1, stronger effect = lower value 0.955 | locus YDR150W, strain NUM1, stronger effect = lower value 1.02 | locus YDR159W, strain sac3, stronger effect = lower value 0.973 | locus YDR162C, strain NBP2, stronger effect = lower value 1.02 | locus YDR195W, strain ref2 0.921 | locus YDR297W, strain sur2, stronger effect = lower value 0.988 | locus YDR318W, strain mcm21, stronger effect = lower value 0.995 | locus YDR334W, strain swr1, stronger effect = lower value 0.981 | locus YDR335W, strain msn5, stronger effect = lower value 0.997 | locus YDR388W, stronger effect = lower value 0.988 | locus YDR392W, strain spt3, stronger effect = lower value 0.925 | locus YDR502C, strain sam2, stronger effect = lower value 0.997 | locus YEL003W, strain gim4, stronger effect = lower value 0.987 | locus YEL037C, strain rad23, stronger effect = lower value 0.981 | locus YEL061C, strain CIN8 (second series), stronger effect = lower value 0.967 | locus YEL061C, strain CIN8, stronger effect = lower value 1.01 | locus YER015W, strain faa2, stronger effect = lower value 0.981 | locus YER016W, strain bim1, stronger effect = lower value 0.986 | locus YER110C, stronger effect = lower value 0.994 | locus YER111C, strain swi4, stronger effect = lower value 0.971 | locus YER155C, strain BEM2 (second series), stronger effect = lower value 0.978 | locus YER155C, strain BEM2, stronger effect = lower value 1.01 | locus YER167W, strain BCK2, stronger effect = lower value 1 | locus YFR010W, strain ubp6, stronger effect = lower value 0.98 | locus YGL078C, strain dbp3, stronger effect = lower value 0.998 | locus YGL086W, strain mad1, stronger effect = lower value 1 | locus YGL167C, strain pmr1, stronger effect = lower value 0.97 | locus YGL173C, strain kem1, stronger effect = lower value 0.99 | locus YGL227W, strain vid30, stronger effect = lower value 0.961 | locus YGL240W, strain doc1, stronger effect = lower value 0.977 | locus YGL248W, strain PDE1, stronger effect = lower value 1 | locus YGL253W, strain hxk2, stronger effect = lower value 0.994 | locus YGR078C, strain PAC10, stronger effect = lower value 1.01 | locus YGR135W, strain pre9, stronger effect = lower value 0.993 | locus YGR229C, strain SMI1, stronger effect = lower value 1.03 | locus YGR252W, strain gcn5, stronger effect = lower value 0.943 | locus YHR013C, strain ard1, stronger effect = lower value 0.94 | locus YHR027C, strain rpn1, stronger effect = lower value 0.987 | locus YHR030C, strain SLT2, stronger effect = lower value 1.01 | locus YHR079C, strain IRE1 (second series), stronger effect = lower value 0.989 | locus YHR094C, strain hxt1, stronger effect = lower value 0.993 | locus YHR129C, strain ARP1, stronger effect = lower value 1 | locus YHR142W, strain chs7, stronger effect = lower value 1.01 | locus YHR200W, strain rpn10, stronger effect = lower value 0.997 | locus YIL066C, strain RNR3, stronger effect = lower value 1.01 | locus YIL073C, strain SPO22, stronger effect = lower value 0.999 | locus YIL125W, strain kgd1, stronger effect = lower value 0.997 | locus YIR030C, strain dcg1, stronger effect = lower value 1 | locus YJL092W, strain hpr5, stronger effect = lower value 0.987 | locus YJL095W, strain BCK1, stronger effect = lower value 1.01 | locus YJL115W, strain asf1, stronger effect = lower value 1 | locus YJL129C, strain trk1, stronger effect = lower value 0.946 | locus YJL134W, strain LCB3, stronger effect = lower value 1.01 | locus YJL154C, strain vps35, stronger effect = lower value 0.985 | locus YJL164C, strain tpk1, stronger effect = lower value 1 | locus YJL166W, strain qcr8, stronger effect = lower value 0.98 | locus YJL168C, strain set2, stronger effect = lower value 0.997 | locus YJL187C, strain SWE1 (second series), stronger effect = lower value 1.01 | locus YJL187C, strain SWE1, stronger effect = lower value 0.987

Source: PubChem BioAssay AID1159580 (chemical genetic matrix, 2015)
